# Inconclusive results are not listed. Unmarked numbers belong to inactive results. Activity calls are given as the source filed them. The call rests on the fitted dose curve; in most records, active means well fitted activation curve with a large enough effect in the repeat runs; inconclusive means weak or mixed curves, or effect the other way; inactive means no such curve, though single readings can be large or run the other way.
# Assay: qHTS assay to identify small molecule agonists of the retinoic acid receptor (RAR) signaling pathway (AID 1159553)
# Settings: C3RL4 RARE luciferase reporter, agonist, 6 h; series mostly up to 73.3 µM; activation: at the top concentration
# From the text: National Center for Advancing Translational Sciences [NCATS] NIH Chemical Genomics Center [NCGC] U.S. Environmental Protection Agency [EPA] National Institutes of Environmental Health Sciences [NIEHS] National Toxicology Program [NTP] Assay overview: All-trans Retinoic acid (atRA) is the potent natural metabolite of retinol and plays an important role in normal embryonic development and maintenance of cellular phenotype in adult animals. atRA is the activating ligand for the retinoic acid receptors (RARs) which form heterodimers with retinoid X receptors (RXRs) on the retinoic acid response element (RARE). Through activation of the RAR/RXRs nuclear receptors, atRA regulates the transcription of a large number of protein-coding genes and regulatory RNAs. Intracellular levels of atRA are controlled by the retinol signaling pathway (RSP) that regulates the biosynthesis and catabolism of atRA to maintain physiological levels. Chemicals that interfere with the RSP can cause abnormal intracellular levels of atRA and therefore are potential developmental toxicants. To assess compounds for the potential adverse effect on embryonic development through interfering with retinol signaling, a cell-based RARE luciferase reporter gene assay was used. C3RL4 cell line (OARSA/CFSAN/FDA, Laurel, MD) was used to screen Tox21 10K compound library for identifying activators of the RSP.
# Assay Protocol Summary: C3RL4 cells were seeded at 1,000/well in 5 uL of assay medium into white solid 1,536-well tissue culture plates (Greiner Bio-One North America Inc. Monroe, NC) using a Multidrop Combi (Thermo Scientific, Waltham, MA) dispenser. After incubation at 37 C and 5% CO2 for an overnight, 23 nL of compounds dissolved in DMSO, positive control or DMSO only were transferred by a Pintool station (Kalypsys, San Diego, CA). After 6 hr incubation at 37 C and 5% CO2, 5 uL of Amplite Luciferase reagent (AAT Bioquest Inc. Sunnyvale, CA) was added to each assay plate using a Flying Reagent Dispenser (FRD) (Aurora Discovery, San Diego, CA). Luminescence was quantified on a ViewLux plate reader (PerkinElmer, Waltham, MA) after 30 min incubation at room temperature.
# On the % scale 0 is the no-effect control and ±100 the full control effect; potency means the concentration at half of the fitted maximal effect.
SMILES,activation,Potency
O=C1c2cccc3c2[C@H](CCC3)CN1[C@@H]1CN2CCC1CC2,-9.64%,
CCOCCOC(=O)/C=C/c1ccc(OC)cc1,,33.5 µM (active)
Cc1cc(NC(=O)C2=C(O)c3ccccc3S(=O)(=O)N2C)no1,5.35%,
O=C(OCC1(COC(=O)c2cccnc2)CCCC(COC(=O)c2cccnc2)(COC(=O)c2cccnc2)C1O)c1cccnc1,3.01%,
Cc1ccccc1C(=O)Nc1ccc(C(=O)N2CCCC(N(C)C)c3ccccc32)cc1 (stereo not given),-11%,
CC(C)=O,-3.79%,
CC(CN)CC(C)(C)CCN (stereo not given),-1.42% [at 94.8 µM],
CC(C)CC(=O)O,0.522%,
COc1ccc2c(c1)C(=O)N(CCc1ccc(S(=O)(=O)NC(=O)NC3CCCCC3)cc1)C(=O)C2(C)C,-2.36%,
CC1(CO)CN(c2ccccc2)NC1=O (stereo not given),4.99%,
FC(F)(F)c1ccccc1-n1ccnc1,-0.578%,
CCCCCCOc1ccccc1C(N)=O,,13.3 µM (active)
Cc1ccccc1N=O,2.33% [at 94.8 µM],
O=C1c2ccccc2C(=O)C1c1ccccc1,0.363%,
C[C@@H]1O[C@@H](O[C@@H]2[C@@H](O)[C@H](OCCc3ccc(O)c(O)c3)O[C@H](CO[C@@H]3O[C@H](CO)[C@@H](O)[C@H](O)[C@H]3O)[C@H]2OC(=O)/C=C/c2ccc(O)c(O)c2)[C@H](O)[C@H](O)[C@H]1O,0.106%,
CC(=O)OC(C)OC(=O)C(C)c1ccc(-c2ccccc2)c(F)c1 (stereo not given),1.07%,
COc1cc(N)ccc1C,-0.0023%,
CC1=C(C(=O)O)N2C(=O)[C@@H](NC(=O)[C@H](N)c3ccc(O)cc3)[C@H]2SC1,0.948%,
Nc1ccc([N+](=O)[O-])c(N)c1,5.49%,
CC(C)=CCOC(=O)c1ccccc1,-0.0667%,

SMILES,activation,Potency
O=C(NCC(O)CO)c1c(I)c(C(=O)NCC(O)CO)c(I)c(N(CCO)C(=O)CO)c1I (stereo not given),1.36%,
CC(C)C(=O)OCCc1ccccc1,-0.711%,
O=S(O)(O)=S,-0.738% [at 8.36 µM],
Nc1cccc(O)c1,0.258% [at 94.8 µM],
CN1C(C)(C)CCCC1(C)C,0.624%,
CC(=O)Nc1cccc(C)c1,-0.168% [at 94.8 µM],
CCCCCCCCCCl,-0.185% [at 94.8 µM],
O=C(NCCc1c[nH]c2ccccc12)c1cccnc1,,21.1 µM (active)
O=C(OCC(O)CO)c1ccccc1Nc1ccnc2c(C(F)(F)F)cccc12 (stereo not given),-7.68%,
O=C(Nc1ccc(Cl)c(Cl)c1)C1CC1,7.87%,
Brc1ccc(-c2ccccc2)cc1,-0.19%,
CCCC/C=C/C=C\C=O,4.16%,
CCN(C)C(=O)Oc1cccc([C@H](C)N(C)C)c1,0.334%,
COc1ccc(-c2cc(=O)c3c(O)cc(O[C@@H]4O[C@H](CO[C@@H]5O[C@@H](C)[C@H](O)[C@@H](O)[C@H]5O)[C@@H](O)[C@H](O)[C@H]4O)cc3o2)cc1O,0.629%,
O=P(O)(O)OP(=O)(O)O,-1.22%,
OCCCCC(O)CO (stereo not given),0.701%,
CC(N)C(=O)OC(C)(C)Cc1ccc(Cl)cc1 (stereo not given),-4.27%,
COc1ccc(S(=O)(=O)N2c3ccc(Cl)cc3[C@@](O)(c3ccccc3Cl)[C@H]2C(=O)N2CCC[C@@H]2C(N)=O)cc1OC,0.602%,
CCCCOC(=O)c1ccccc1,0.679%,
NCCN1CCOCC1,0.024%,
